INHIBITION data for 67 compounds are collected here from ChEMBL document CHEMBL4513216, “Probing the Open Global Health Chemical Diversity Library for Multistage-Active Starting Points for Next-Generation Antimalarials” (ACS Infect Dis, 2020).

The campaign covered roughly 65,000 compounds. About 2,100 (3.2%) showed an effect of 50% or more. The median lay at about -52%. The list comes from a sample in which strong results are over-represented; it also holds similar structures and randomly drawn compounds.

The test has as its system Plasmodium falciparum. Briefly: Screen against P. falciparum Asexual Blood Stage (ABS), at 5uM. The test is classed as functional, Dd2. Particulars: tested at 5 uM.
In the case of `c1ccc(COC[C@H]2CC[C@H]3[C@H](CCN3Cc3ccco3)O2)nc1`, the INHIBITION is -63.4%. Consider `O=C(Nc1cccnc1)[C@H]1COC[C@H]2CN(C3CCCC3)C[C@H]21`, for which the INHIBITION is 12.5%. With `O=C1NC[C@H]2CN(Cc3ccnc4ccccc34)CCN12`, the INHIBITION came out at -11.8%. On to `Cc1noc(CN2CC=C(c3cnn(C4CCS(=O)(=O)C4)c3)CC2)n1` (configuration not stated), for which the INHIBITION was -15.1%. Then `CCCn1cc(C(=O)NC(C(=O)O)c2ccccc2C(F)(F)F)c(C)n1` (configuration not stated), with -51.5%; and `O=C(Nc1cccnc1)[C@H]1CN(Cc2ccco2)C[C@H]2OCC[C@@H]12`, with -115%; and `CCOCC(O)CN1CCN(C(=O)Cc2ccc(C)nc2)CC1` (configuration not stated), with -7.76%. For `CCN1CCC(CNCc2cc(C)ccc2OC)C1` (configuration not stated) the value was 82.7%; for `O=C1CCC2(CCCN(C(=O)c3ccco3)CC2)N1` (configuration not stated), 40.8%; for `c1cc(N2CCC(CN3CCOCC3)CC2)c2sccc2n1`, 92.3%. Turning to `CN(C)C(=O)N1CCC2(C1)CN(c1cccnc1)C(=O)CN2C` (configuration not stated), the INHIBITION is on record as -35.4%. Then `Fc1ccccc1CO[C@@H]1C[C@H]2CN(c3ncccn3)CCN2C1`, with -67.9%; and `CCC(C)CN1CCC(n2cc(C3CCCCC3)nn2)CC1` (configuration not stated), with 77.1%. Consider `CC(C)CN1CCCC1c1cc[nH]n1` (configuration not stated), for which the INHIBITION is 91%. For the compound `Cn1cc(CN2CC[C@H]3CO[C@H](CNc4ncccn4)[C@H]3C2)cn1`, the INHIBITION is -108%. Turning to `CCc1cc(N2CCC(NC3CN4CCC3CC4)CC2)nc(N(C)C)n1` (configuration not stated), the INHIBITION came out at -25.1%. With `COc1ccc(C(C)NCc2ccsc2)cc1Cn1cccn1` (configuration not stated), the INHIBITION amounted to 73.1%. For the compound `Cc1ccccc1CNC(Cn1cncn1)c1ccccc1` (configuration not stated), the INHIBITION is on record as -47.8%. For `CCC(C(=O)N1CCCSCC1)N1CCCC1=O` (configuration not stated) the value was -76.1%; for `Cc1ccc2[nH]c(-c3cn(C4CCNCC4)nn3)nc2c1C`, 85.5%. Consider `CCC(=O)NCC(c1ccc(SC)cc1)N1CCc2sccc2C1` (configuration not stated), for which the INHIBITION is 77.1%. For the compound `CN1CCN(CC(NCc2ccc(F)c(F)c2)c2ccccc2)CC1` (configuration not stated), the INHIBITION came out at 83.8%.

`CCS(=O)(=O)N1CCN(CC2CC2)c2ncccc2C1`: the INHIBITION is -94.6%. Then `O=C(NCCc1c[nH]cn1)c1ccccc1C1CCNC1` (configuration not stated), with -101%; and `Cc1nnc(N2CCNCC2)c(C(N)=O)c1C`, with -11.3%; and `O=C1CC[C@H]2[C@H](CCN2Cc2ccccn2)N1CC1CCOCC1`, with -82.3%. On to `CN(C)[C@@H]1CN(Cc2cnn(C)c2)[C@@H]2COC[C@H]12`, for which the INHIBITION was -104%.

With `CSc1ccccc1C(=O)C1CCCN(Cc2cc(C(C)C)[nH]n2)C1` (configuration not stated), the INHIBITION is -93.2%. Then `COCCC1(CNC(=O)Nc2ccnc(C)c2)CCCC1`, with 72.6%; and `Cc1nn(C2CCCC2)c2c1C(c1ccc3c(c1)OCO3)SCC(=O)N2` (configuration not stated), with 6.36%.

Turning to `CN1CCN(Cc2ccsc2)Cc2cccnc21`, the INHIBITION is reported as -81%.

`CCS(=O)(=O)NC[C@]12COC[C@H]1CN(Cc1cccnc1OC)C2`: the INHIBITION is on record as -27.6%.

As for `CC(C)(C)c1cn2c(n1)C(CNCc1cnn3ccccc13)CCC2` (configuration not stated), the INHIBITION is listed as 80%. With `Clc1ccccc1C1(c2ccnc(-c3ccncc3)n2)CCNCC1`, the INHIBITION was determined as 83.6%. For `Clc1cc(CN2CCCN3CCCC3C2)c2ncccc2c1` (configuration not stated) the value was 89.5%; for `CCC(CC)C(=O)N1CCOC2(CNC2)C1`, -94.6%. As to `O=C(c1onc2ccccc12)N1CCC2(CCCNC2)C1` (configuration not stated), the INHIBITION is -59.1%. For `Cc1nn(CCNC(C)Cn2ccnc2)c(C)c1Cl` (configuration not stated), the INHIBITION was 0.358%. Consider `Cc1oncc1C(=O)N1CC[C@H]2[C@H]1CCN2Cc1ccccn1`, for which the INHIBITION was determined as -23.4%. With `O=C1CC2(CCN(CC3CC3)C2)CN1c1cccnc1` (configuration not stated), the INHIBITION is given as -58.5%. On to `CC(C)c1cc(CN2CCN(c3cccnc3)CC2)n(C)n1`, for which the INHIBITION is recorded as -52.7%.

`N#Cc1ccc(NC2CCN(c3ncccn3)CC2)cc1C(F)(F)F`: the INHIBITION is recorded as 5.54%. Take `c1csc(CN2CC[C@H]3C[C@H](c4ccncn4)O[C@@H]3C2)c1`: the INHIBITION is on record as -71.5%. For `CN1CC[C@@H]2OC[C@H](C(=O)N(C)Cc3ccccn3)C[C@@H]2C1`, the INHIBITION is -138%. Take `CNC(=O)CN1CC[C@H]2CN(C(=O)c3ccc(C)nc3)C[C@H]2C1`: the INHIBITION is reported as -17.9%. For the compound `Cc1cccc(CN2CCO[C@H]3[C@H](Oc4ccccn4)CC[C@@H]32)n1`, the INHIBITION came out at -7.66%. Then `c1ccc(COC2C[C@@H]3CN(Cc4cccnc4)C[C@@H]3C2)cc1` (some centres not stated), with -9.68%; and `Fc1cccnc1O[C@H]1CN(Cc2ccoc2)[C@@H]2CCCO[C@H]12`, with -26.7%; and `CN(C)CCNC(=O)[C@H]1C[C@H]2CN(c3ncccn3)C[C@H]2N1C`, with -64.2%. `Clc1cccc2c3c([nH]c12)CCN(Cc1cc2n(n1)CCNC2)C3`: the INHIBITION amounted to 79.1%. For `Cc1nc(C)c(C)c(N2CCC3(CCN(C)C3)C2)n1` (configuration not stated), the INHIBITION is given as 19.5%. For `COc1cccc(CNCc2cccc(Cl)c2)c1O` the value was 85.2%; for `CO[C@H]1CCN(C(=O)Cc2ccsc2)[C@@H]2CN(CC3CC3)C[C@H]12`, 19.6%. On to `Cc1cccc(NC(=O)c2cccc(OCc3nnnn3C)c2)n1`, for which the INHIBITION came out at 80.7%. Then `CCOc1cccc(C(C)NCc2ccc(OC)c(OC)c2OC)c1` (configuration not stated), with 77.6%; and `O=C1[C@H]2CN(Cc3cccs3)C[C@H]2CN1c1cncnc1`, with -85.7%. `CNc1nc(C)cc(NC2CCCN(C3Cc4ccccc4C3)C2)n1` (configuration not stated): the INHIBITION was 89.5%. For `c1cncc(CN2CCC3(COCCN(C4CCOCC4)C3)C2)c1` (configuration not stated), the INHIBITION came out at -42%. For `CCc1noc(CN2CCN(C(=O)Cc3ccc(F)cc3)CC2)n1`, the INHIBITION amounted to -9.72%. Then `Cc1cccc(-c2ncc(CNC(C)Cc3ncccc3C)cn2)c1` (configuration not stated), with -7.12%; and `CCOc1ccc2ccccc2c1CNCC1CCS(=O)(=O)C1` (configuration not stated), with 74.9%; and `CCN1CCC2(CC1)CC(NCc1cccs1)c1ccccc1O2` (configuration not stated), with 85.8%. Then `CCN1C[C@H]2N(c3ncccn3)CCC[C@@]2(C(=O)NCC2CC2)C1`, with -24.6%; and `CC[C@H](C)[C@@H](CO)NC(C)Cc1ccc(C)cc1` (some centres not stated), with 31.8%; and `CC(NC(=O)CN1CCCC1=O)c1ccc(Cl)s1` (configuration not stated), with -3.71%. For the compound `COc1cc(OC)c(C2Nc3cc(Cl)ccc3C3=NCCN32)cc1OC` (configuration not stated), the INHIBITION is 81.7%.

As to `COCCCNc1c(C#N)c2c(c3nncn13)CN(C)CC2`, the INHIBITION is -104%.
